# Laboratory results published in PubChem BioAssay (NCATS).
# Inconclusive results are not listed. Entries that show only a call come without a potency. Activity calls are given as the source filed them. Unless noted, the call rests on the fitted dose curve; in most records, active means well fitted curve in the direction sought with a large enough effect; inconclusive means small, poorly fitted or top-dose-only effect, or another doubt; inactive means no such curve, though single readings can be large; an effect the other way counts as inactive or inconclusive.
# Legend:
# [1] = target: Guanidinoacetate N-methyltransferase (Homo sapiens) (UniProt Q14353); assay: Confirmatory Screen for Target Class Profiling of Small Molecule Inhibitors of Methyltransferases (AID 1745852; calls by dose curve); details: MTase-Glo luminescence, SAH detection, recombinant enzyme; activity change, negative = inhibition: at 57.3 µM (top of the series) unless noted
# [2] = target: Nicotinamide N-methyltransferase (Homo sapiens) (UniProt P40261); assay: as above; details: MTase-Glo luminescence, SAH detection, recombinant enzyme; measured here: NNMT max response; stronger effect = lower value
# Sequence of Nicotinamide N-methyltransferase (Homo sapiens) (P40261 whole entry, looked up): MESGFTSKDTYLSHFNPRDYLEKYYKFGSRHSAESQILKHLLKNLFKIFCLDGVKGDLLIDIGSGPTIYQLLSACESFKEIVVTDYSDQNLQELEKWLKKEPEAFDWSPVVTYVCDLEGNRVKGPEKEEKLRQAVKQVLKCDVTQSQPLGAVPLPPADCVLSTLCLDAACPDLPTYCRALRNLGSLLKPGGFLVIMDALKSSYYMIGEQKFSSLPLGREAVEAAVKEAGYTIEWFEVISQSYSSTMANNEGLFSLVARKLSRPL
# [3] = target: Phenylethanolamine N-methyltransferase (Homo sapiens) (UniProt P11086); assay: as above; details: MTase-Glo luminescence, SAH detection, recombinant enzyme; measured here: PNMT max response; stronger effect = lower value
# Sequence of Phenylethanolamine N-methyltransferase (Homo sapiens) (P11086 whole entry, looked up): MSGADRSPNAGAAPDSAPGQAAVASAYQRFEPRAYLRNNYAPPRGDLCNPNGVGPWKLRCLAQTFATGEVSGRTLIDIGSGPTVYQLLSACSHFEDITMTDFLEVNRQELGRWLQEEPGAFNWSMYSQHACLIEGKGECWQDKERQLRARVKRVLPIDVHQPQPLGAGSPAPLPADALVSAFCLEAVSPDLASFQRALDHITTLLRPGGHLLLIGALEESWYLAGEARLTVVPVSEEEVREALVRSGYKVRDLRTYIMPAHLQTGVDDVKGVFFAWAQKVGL
# [4] = target: Metallo-beta-lactamase type 2 (Klebsiella pneumoniae) (UniProt C7C422); assay: qHTS to identify inhibitors of the New Delhi Metallo-beta-lactamase (NDM): assay validation screen against the NCATS LOPAC Collection (AID 1794843);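 further: nitrocefin turnover by NDM-1 measured as 485 nm absorbance at plateau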
# Sequence of Metallo-beta-lactamase type 2 (Klebsiella pneumoniae) (C7C422 whole entry, looked up): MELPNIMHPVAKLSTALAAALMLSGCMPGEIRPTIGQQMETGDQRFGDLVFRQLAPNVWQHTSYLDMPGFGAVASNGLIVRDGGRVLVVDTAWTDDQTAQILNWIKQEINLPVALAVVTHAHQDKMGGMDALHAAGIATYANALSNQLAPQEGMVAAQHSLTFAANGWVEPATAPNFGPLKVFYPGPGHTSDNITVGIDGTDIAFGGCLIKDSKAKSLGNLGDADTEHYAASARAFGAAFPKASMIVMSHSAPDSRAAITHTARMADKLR
# Summary of the method: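 Nitrocefin hydrolysis (50 uM substrate stock) by NDM-1, 2 nM final, was followed by 485 nm absorbance after compound preincubation; buffer was 50 mM HEPES pH 7.0, 1 uM ZnSO4, 0.01% Tween20.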
# [5] = target: Phospholipid hydroperoxide glutathione peroxidase GPX4 (Homo sapiens) (UniProt P36969); assay: Primary qHTS Assay for Inhibitors of Recombinant Selenoprotein Glutathione Peroxidase 4 (GPX4) (AID 1845192); further: nearly all actives have a fitted effect of over 65% in size; further: potency means the concentration at half of the fitted maximal effect
# Sequence of Phospholipid hydroperoxide glutathione peroxidase GPX4 (Homo sapiens) (P36969 whole entry, looked up): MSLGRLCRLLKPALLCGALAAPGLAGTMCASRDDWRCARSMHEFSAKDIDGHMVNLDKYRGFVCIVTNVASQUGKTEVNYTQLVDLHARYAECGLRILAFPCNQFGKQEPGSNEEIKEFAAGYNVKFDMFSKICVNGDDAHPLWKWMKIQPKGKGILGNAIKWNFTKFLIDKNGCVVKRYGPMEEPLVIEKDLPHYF
# Summary of the method: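 NADPH consumption followed by fluorescence at 340/450 nm, t=0 and after 15 min at room temperature. Reaction started with cumene hydroperoxide (0.5 mM final) after 30 min compound–GPX4 preincubation; final 200 nM GPX4, 100 nM GR, 1 mM GSH, 0.5 mM NADPH.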
# [6] = Quantitative High-Throughput drug screen in 47 multiple myeloma cell lines against the NCATS MIPE library collection: FR4_PLB cell viability assay (AID 1918924; further: nearly all actives have a fitted effect of over 35% in size; further: potency means the concentration at half of the fitted maximal effect)
# Summary of the method: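 Approved and investigational drugs from MIPE 4.0 were added by pin tool to 500 cells per well. After 48 hours at 37C, ATP-based CellTiter-Glo luminescence indicated remaining viability.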
# [7] = Quantitative High-Throughput drug screen in 47 multiple myeloma cell lines against the NCATS MIPE library collection: EJM_DSMZ cell viability assay (AID 1918926; further: nearly all actives have a fitted effect of over 30% in size; further: potency means the concentration at half of the fitted maximal effect)
# Summary of the method: (§1)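 Primary qHTS used for cherry-picking: cells at 500/well, library compounds for 48 h (37C, 5% CO2), luminescent ATP assay.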
# [8] = NCATS anti-infectives library activity on the primary C. elegans qHTS viability assay (AID 1745855; calls by dose curve; further: potency means the concentration at half of the fitted maximal effect)
# Summary of the method: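 Titration-based screen in worms: eggs hatched overnight in M9, L1 larvae fed TOP10 capsules in S medium with compound, incubated 21 °C for 7 days; fluorescent objects gated by size and intensity at days 0, 3 and 7.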
# [9] = target: Glutathione peroxidase 1 (Homo sapiens) (UniProt P07203); assay: Primary qHTS Assay for Inhibitors of Recombinant Selenoprotein Glutathione Peroxidase 1 (GPX1) (AID 1845191); further: nearly all actives have a fitted effect of over 65% in size
# Sequence of Glutathione peroxidase 1 (Homo sapiens) (P07203 whole entry, looked up): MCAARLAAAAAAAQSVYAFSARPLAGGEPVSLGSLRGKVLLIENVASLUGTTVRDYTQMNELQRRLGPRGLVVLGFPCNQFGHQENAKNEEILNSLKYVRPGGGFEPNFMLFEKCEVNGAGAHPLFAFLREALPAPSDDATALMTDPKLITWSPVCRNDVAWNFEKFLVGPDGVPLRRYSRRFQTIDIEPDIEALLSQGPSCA
# Summary of the method: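 NADPH consumption tracked by fluorescence at 340/450 nm between t=0 and t=15 min, room temperature. Final mix: 10 nM GPX1, 100 nM glutathione reductase, 1 mM GSH, 0.5 mM NADPH, 0.5 mM cumene hydroperoxide, 0.01% BSA; 30 min compound–enzyme preincubation.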
# [10] = Quantitative High-Throughput drug screen in 47 multiple myeloma cell lines against the NCATS MIPE library collection: Delta47_JCRB cell viability assay (AID 1918925; further: nearly all actives have a fitted effect of over 45% in size; further: potency means the concentration at half of the fitted maximal effect)
# Summary of the method: as §1
# [11] = NCATS anti-infectives library activity on HEK293 viability as a counter-qHTS vs the C. elegans viability qHTS (AID 1745854)
# Summary of the method: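 CellTiter-Glo luminescence, read on a CCD imager, scored viability of HEK293 cells after 24 hr compound exposure at 37C. Library tested in several concentrations, 1:5 steps, up to 41.7 uM; digitonin served as control.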
# [12] = target: Luciferin 4-monooxygenase (Photinus pyralis) (UniProt P08659); assay: Primary firefly luciferase (FLuc) qHTS assay for identification of artifact compounds. (AID 1845220); further: nearly all actives have a fitted effect of over 60% in size
# Summary of the method: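 FLuc 10 nM; luciferin 10 uM; ATP 10 uM; Tris-acetate pH 7.6, Mg-acetate 10 mM; 15 min RT preincubation; 5 min reaction; luminescence.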
# [13] = system: Nanoluciferase (engineered Oplophorus gracilirostris luciferase); assay: Primary Nanoluciferase (NLuc) qHTS assay for identification of artifact compounds. (AID 1845222);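 further: NLuc secreted into diluted conditioned medium of S16 cells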
# Summary of the method: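 NLuc from S16 cell medium (1:55) plus test compounds, 15 min, room temperature. Luminescence after Nano-Glo (1:100) addition, 5 min.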
# [14] = Primary redox qHTS assay for identification of artifact compounds. (AID 1845223)
# Summary of the method: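 Redox-cycling detection via DTT (250 uM final) oxidation coupled to Amplex Red (25 uM)/HRP (250 mU/mL) in HBSS. 15 min preincubation plus 30 min after DTT, room temperature. Ex/Em 525/598 nm; 4-parameter Hill fit against DMSO and 10 uM DA3003.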
compound,measurement,setting,value
Cc1ccccc1C(OCCN(C)C)c1ccccc1 (stereo unspecified),"activity change, negative = inhibition",[1],6.46%
same,activity,[2],-5.32%
same,activity,[3],-1.88%
same,outcome,[4],inactive
same,Potency,[5],inactive
same,Potency,[6],inactive
same,Potency,[7],inactive
CO[C@@H]1[C@H](N(C)C(=O)c2ccccc2)C[C@H]2O[C@]1(C)n1c3ccccc3c3c4c(c5c6ccccc6n2c5c31)C(=O)NC4,Potency,[8],inactive
same,Potency,[9],inactive
same,Potency,[6],inactive
same,Potency,[10],1.05 µM (active)
c1ccc([C@H]2CN3CCSC3=N2)cc1,outcome,[11],inactive
same,Potency,[8],5.15 µM (active)
same,outcome,[4],inactive
same,Potency,[9],inactive
same,Potency,[6],inactive
same,Potency,[7],inactive
NC[C@H](O)c1ccc(O)c(O)c1,"activity change, negative = inhibition",[1],-4.17%
same,activity,[2],2.1%
same,activity,[3],21.8%
same,outcome,[4],inactive
same,Potency,[9],inactive
same,Potency,[10],inactive
same,Potency,[7],inactive
CCN(CC)CCCC(C)Nc1ccnc2cc(Cl)ccc12 (stereo unspecified),"activity change, negative = inhibition",[1],2.04% [at 9.47 µM]
same,activity,[2],3.54%
same,activity,[3],0.752%
same,outcome,[4],inactive
same,"activity change, negative = inhibition",[12],-3.19% [at 11.6 µM] (inactive)
same,"activity, negative = inhibition",[13],2.98% [at 11.6 µM] (inactive)
same,redox activity (% of DA3003),[14],-9.33% [at 11.5 µM] (inactive)
same,Potency,[6],inactive
same,Potency,[10],inactive
same,Potency,[7],inactive
CCCc1nc2c(C)cc(-c3nc4ccccc4n3C)cc2n1Cc1ccc(-c2ccccc2C(=O)O)cc1,outcome,[11],inactive
same,Potency,[10],inactive
same,Potency,[7],inactive
COc1cc(Nc2ncc3c(n2)-c2ccc(Cl)cc2C(c2c(F)cccc2OC)=NC3)ccc1C(=O)O,"activity change, negative = inhibition",[1],2.21%
same,activity,[2],-15.5%
same,activity,[3],2.42%
same,Potency,[9],inactive
same,Potency,[5],inactive
same,Potency,[12],inactive
same,outcome,[13],inactive
same,outcome,[14],inactive
same,Potency,[6],inactive
same,Potency,[7],inactive
Nc1nccc(-c2ccc3noc(-c4ccc(Cl)cc4)c3c2)n1,"activity change, negative = inhibition",[1],4.33%
same,activity,[2],-9.7%
same,activity,[3],-0.0134%
same,Potency,[7],inactive
COc1cc2c(cc1OC)CN(CCc1ccc(NC(=O)c3cccc4c(=O)c5cccc(OC)c5[nH]c34)cc1)CC2,"activity change, negative = inhibition",[1],-0.294%
same,activity,[2],-75.2%
same,activity,[3],-10.7%
same,outcome,[11],inactive
same,Potency,[9],inactive
same,Potency,[5],inactive
same,Potency,[12],inactive
same,outcome,[13],inactive
same,Potency,[10],inactive
COc1ccc2nc(S(=O)Cc3ncc(C)c(OC)c3C)[nH]c2c1 (stereo unspecified),outcome,[11],inactive
same,Potency,[5],11.4 µM (active)
same,Potency,[6],inactive
same,Potency,[7],18.7 µM (active)
Cc1cnc(NC(=O)C2=C(O)c3ccccc3S(=O)(=O)N2C)s1,outcome,[11],inactive
same,outcome,[4],inactive
same,Potency,[9],inactive
same,Potency,[5],inactive
same,Potency,[10],inactive
same,Potency,[7],inactive
NNCCc1ccccc1,outcome,[4],inactive
same,Potency,[6],6.62 µM (active)
same,Potency,[10],inactive
same,Potency,[7],inactive
CNC[C@H](O)c1cccc(O)c1,outcome,[4],inactive
same,Potency,[9],inactive
same,Potency,[6],inactive
same,Potency,[10],inactive
same,Potency,[7],inactive
O=C(Nc1nc2ccccc2n1CCN1CCOCC1)c1cccc([N+](=O)[O-])c1,outcome,[4],inactive
same,Potency,[9],inactive
same,Potency,[5],inactive
same,Potency,[7],4.18 µM (active)
CC(C)NCC(O)COc1ccc(COCCOC(C)C)cc1 (stereo unspecified),outcome,[4],inactive
same,Potency,[9],inactive
same,Potency,[5],inactive
Cc1cccc(-c2[nH]c(C(C)(C)C)nc2-c2ccc3nccnc3c2)n1,outcome,[4],inactive
same,Potency,[9],inactive
same,Potency,[5],inactive
same,Potency,[10],3.32 µM (active)
NS(=O)(=O)c1cc2c(cc1Cl)NC=NS2(=O)=O,outcome,[4],inactive
same,Potency,[5],inactive
same,Potency,[6],inactive
O=C1CCc2cc(OCCCCc3nnnn3C3CCCCC3)ccc2N1,outcome,[4],inactive
same,Potency,[9],inactive
same,Potency,[5],inactive
same,Potency,[6],inactive
same,Potency,[7],inactive
OC(CN1CCC(Cc2ccc(F)cc2)CC1)c1ccc(Cl)cc1 (stereo unspecified),outcome,[4],inactive
same,Potency,[5],inactive
same,Potency,[6],inactive
same,Potency,[10],inactive
Cn1cnc([N+](=O)[O-])c1Sc1ncnc2nc[nH]c12,outcome,[4],inactive
same,Potency,[9],inactive
same,Potency,[5],inactive
same,Potency,[6],0.418 µM (active)
same,Potency,[7],inactive
CC(C[N+](C)(C)C)OC(N)=O (stereo unspecified),outcome,[4],inactive
same,Potency,[9],inactive
same,Potency,[10],inactive
same,Potency,[7],inactive
Cc1ccc(N(CC2=NCCN2)c2cccc(O)c2)cc1,outcome,[4],inactive
same,Potency,[5],inactive
same,Potency,[6],20.9 µM (active)
same,Potency,[10],inactive
same,Potency,[7],inactive
O=c1[nH]cnc2[nH]ncc12,outcome,[4],inactive
same,Potency,[9],inactive
same,Potency,[5],inactive
same,Potency,[6],inactive
same,Potency,[10],inactive
same,Potency,[7],inactive
C[C@]12CCC(=O)C=C1CC[C@@H]1[C@@H]2[C@@H](O)C[C@@]2(C)[C@H]1CC[C@]2(O)C(=O)CO,outcome,[4],inactive
Cc1oncc1C(=O)Nc1ccc(C(F)(F)F)cc1,outcome,[4],inactive
same,Potency,[9],inactive
same,Potency,[5],inactive
same,Potency,[6],inactive
same,Potency,[7],20.9 µM (active)
CC(C)(C)NCC(O)c1ccc(O)c(CO)c1 (stereo unspecified),outcome,[4],inactive
same,Potency,[9],inactive
same,Potency,[5],inactive
same,Potency,[6],inactive
same,Potency,[10],inactive
same,Potency,[7],inactive
Cc1cn[nH]c1,outcome,[4],inactive
same,Potency,[9],inactive
same,Potency,[5],inactive
same,Potency,[6],0.0526 µM (active)
same,Potency,[10],0.296 µM (active)
same,Potency,[7],0.105 µM (active)
OC(CCN1CCCCC1)(c1ccccc1)C1CC2C=CC1C2 (stereo unspecified),outcome,[4],inactive
same,Potency,[9],inactive
same,Potency,[5],inactive
same,Potency,[6],inactive
same,Potency,[10],inactive
same,Potency,[7],inactive
